CaV13 FRET inh – Primary screen for inhibitors of IQ motif and Ca2+-dependent inactivation inhibitor domain binding in CACNA1D, Förster resonance energy transfer in living cells, …; HEK cells, CFP/YFP FRET ICDI-IQ, plate reader, 10 min; percent FRET-ratio fall versus neutral wells; inhibition, % at 12.3 µM; 340,000 compounds, 0.098% hits; AID 743397;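 active = mean replicate inhibition of at least 30% and at least 1% of replicates passing that level; inconclusive = only one of the two criteria is met; inactive = neither criterion is met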;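 note: 0% = median of the neutral control wells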
GSIS activator – GLuc luminescence reporter in INS-1E cells, primary screen for activators of glucose-dependent secretion of insulin | INS-1E GLuc reporter insulin secretion, 2-3 h | activation, % at 16.6 µM | 370,000 compounds, 0.61% hits | AID 743287;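 active = lowest replicate activation of at least 40%, so every replicate reaches that level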;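 note: 0% = median of neutral control wells and 100% = median of IBMX positive control wells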
ERAP1 inh – ERAP1 (human) enzyme inhibition. Q9NZ08. recombinant ERAP1, Leu-AMC fluorescence, 60 min. inhibition, % at 10.7 µM. 340,000 compounds, 0.15% hits;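 active = mean replicate inhibition of at least 30%, or all replicates individually reaching that 30% level; inactive = mean below 30% and not every replicate reaching it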;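 note: 0% = neutral control wells and 100% = L-leucinethiol positive control wells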
Target sequence (Q9NZ08 whole entry, looked up): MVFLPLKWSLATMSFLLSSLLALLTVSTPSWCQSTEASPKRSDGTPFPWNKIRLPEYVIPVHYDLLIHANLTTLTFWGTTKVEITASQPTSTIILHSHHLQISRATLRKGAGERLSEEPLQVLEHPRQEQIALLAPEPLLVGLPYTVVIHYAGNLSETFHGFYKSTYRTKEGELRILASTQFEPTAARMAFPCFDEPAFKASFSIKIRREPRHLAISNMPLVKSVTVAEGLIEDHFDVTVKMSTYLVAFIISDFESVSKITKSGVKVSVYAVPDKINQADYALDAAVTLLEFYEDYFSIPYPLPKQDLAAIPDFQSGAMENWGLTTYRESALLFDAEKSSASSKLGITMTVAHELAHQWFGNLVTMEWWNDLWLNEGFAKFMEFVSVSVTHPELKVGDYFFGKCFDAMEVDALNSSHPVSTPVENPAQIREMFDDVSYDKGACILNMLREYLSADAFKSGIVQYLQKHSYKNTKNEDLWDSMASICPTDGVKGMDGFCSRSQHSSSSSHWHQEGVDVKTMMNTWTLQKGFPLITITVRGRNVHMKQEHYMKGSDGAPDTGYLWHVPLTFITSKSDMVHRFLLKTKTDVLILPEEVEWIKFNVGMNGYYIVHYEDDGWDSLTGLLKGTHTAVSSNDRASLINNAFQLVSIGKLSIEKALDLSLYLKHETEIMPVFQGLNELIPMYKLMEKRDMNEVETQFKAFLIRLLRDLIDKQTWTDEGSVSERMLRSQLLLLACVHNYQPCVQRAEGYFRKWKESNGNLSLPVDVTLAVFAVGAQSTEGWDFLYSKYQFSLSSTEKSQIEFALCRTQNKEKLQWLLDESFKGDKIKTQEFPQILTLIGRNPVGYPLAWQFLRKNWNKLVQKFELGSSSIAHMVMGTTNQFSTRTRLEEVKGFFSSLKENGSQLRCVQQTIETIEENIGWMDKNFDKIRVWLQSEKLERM
DENV2 CPE rescue – DENV2-induced cell death inhibition. 350,000 compounds, 1.7% hits. DENV2-infected cells, cytopathic effect rescue, plate reader. CPE inhibition, % at 9.99 µM; in the data active = CPE inhibition above about 20%, passing the limit was not always enough; inconclusive = no clear call, values can overlap the other calls; tested in BHK-21 cells;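 note: 0% = median of neutral control wells and 100% = median of positive control wells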
Ecoli rRNA inh – selective bacterial rRNA inhibition in E. coli; E. coli WT GFP vs humanized-ribosome RFP mutants, fluorescence, 24 h; stronger effect = lower value; DMSO median 0, no signal -100; GFP signal change (wild-type ribosome), % (test concentration not listed); 350,000 compounds, 1.6% hits;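 active = significant combined selectivity score with lowered wild-type GFP, culture density cut under 30%, mutant RFP and density less affected; inactive = any of these conditions unmet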
PGC1a acetyl inh – modulators of PGC1a acetylation. U2OS PGC1a acetylation, AlphaScreen anti-acetyl-lysine; with virally co-expressed GCN5 acetyltransferase. inhibition, % at 15.6 µM. 350,000 compounds, 0.17% hits;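 active = every replicate shows inhibition of at least 40%; inconclusive = mean inhibition at least 40% but some replicate below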;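 note: 0% = neutral control wells and 100% = positive control wells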
Starred values were filed as active, the others as inactive; ? = inconclusive; nt = no result shown; ! = a repeat was not active. This is a sample that favours compounds with a hit; in the whole collection about 3.2% have one here.

SMILES | CaV13 FRET inh | GSIS activator | ERAP1 inh | DENV2 CPE rescue | Ecoli rRNA inh | PGC1a acetyl inh
CCOC(=O)N(C)c1c(CC)nc2c(OCc3ccc(C(F)(F)F)cc3)cccn12 | -4 | 9 | 5 | 5 | -7 | 4
NC(=O)C1CCN(C2=C(NS(=O)(=O)c3ccc(Br)cc3)C(=O)c3ccccc3C2=O)CC1 | -8 | 11 | -1 | 1 | -31* | -2
C[C@H]1CN([C@@H](C)CO)C(=O)c2c(c3ccccc3n2C)-c2ccccc2CO[C@@H]1CN(C)C(=O)CCN(C)C | nt | 3 | 0 | -4 | 2 | -26
CCC(=O)N/N=C/c1ccc(-c2ccc([N+](=O)[O-])cc2)o1 | -115 | -10 | 1 | -5 | 11 | -10
COc1cccc(-c2ccc3n(c2=O)C[C@H]2[C@H](CO)[C@@H](C(=O)NCCN4CCCCC4)N(C)[C@@H]32)c1 | nt | 29 | 1 | -1 | 4 | nt
C[C@@H]1CN([C@H](C)CO)C(=O)Cc2cc(NC(=O)Cn3cnnn3)ccc2O[C@H]1CN(C)CC1CC1 | nt | -2 | 3 | 2 | 6 | 5
COc1ccc(C(C)=O)cc1CSc1nnc(-c2ccccc2O)n1-c1ccccc1 | -6 | -9 | 5 | 9 | -27* | nt
O=C(NC(=S)Nc1ccc(Br)c(Cl)c1)C1CC1 | -3 | -33 | 4 | 2 | -27* | nt
C[C@H](CO)N1C[C@H](C)[C@H](CN(C)C(=O)Nc2cccc3ccccc23)Oc2ccc(NC(=O)Nc3ccccc3)cc2CC1=O | nt | -2 | 0 | nt | 3 | 7
CC(C)OC(=O)N(C)C[C@H]1OCc2cn(nn2)CCCC(=O)N([C@@H](C)CO)C[C@@H]1C | -5 | -5 | -1 | 12 | -2 | 4
CC(C)(C)NCC(O)COc1ccccc1C1CCCC1 (stereo not drawn) | -4 | -7 | 0 | -3 | nt | -12
C[C@H](CO)N1C[C@H](C)[C@@H](CN(C)S(=O)(=O)c2ccccc2)OCCCC[C@H](C)Oc2ccc(NS(=O)(=O)c3ccccc3)cc2C1=O | nt | -9 | 1 | 7 | -5 | 4
COc1ccc(S(=O)(=O)N2CCCCC2c2cc(C(=O)Nc3ccccc3)no2)cc1 (stereo not drawn) | -4 | -13 | -4 | 33* | 0 | -23
O=C(O)c1ccc(N/N=C/c2cn(Cc3ccc(F)cc3)c3ccccc23)cc1 | -6 | -14 | 0 | 0 | -34* | 11
O=C1N(c2ccccc2)c2ccccc2[C@]12C[C@H](O)CO2 | -6 | 55* | -6 | 1 | 12 | nt
COc1ccc(S(=O)(=O)N(C)C[C@@H]2Oc3ccc(NC(=O)Nc4ccccc4)cc3C(=O)N([C@@H](C)CO)C[C@H]2C)cc1 | nt | -5 | 3 | 35* | -5 | 0
Cn1c(N)c(C(=O)COC(=O)c2ccnc3ccccc23)c(=O)n(C)c1=O | -11 | 12 | 3 | 3 | 6 | nt
CN(C)C(=O)C[C@@H]1C[C@H]2c3cc(NS(C)(=O)=O)ccc3O[C@H]2[C@@H](CO)O1 | nt | 10 | 0 | 16 | 2 | 3
CN(C)CC(=O)N1CC[C@@H]2[C@H]1c1cc(-c3ccccc3F)ccc1N(C)[C@@H]2CO | nt | 21 | nt | 49* | -3 | 0
CN1C(=O)c2cc(NS(C)(=O)=O)ccc2OC[C@@H]2O[C@@H](CC(=O)O)CC[C@@H]21 | nt | 7 | -3 | -9 | 4 | -3
O=C(/C=C/c1cccs1)N1CCCC1 | -16 | -11 | -4 | 2 | -9 | nt
CCN(CC)CCCN=C1N[C@@H](c2ccccc2)C(C(=O)OC)=C(C)N1CC | -5 | 17 | 63* | 1 | 23 | -3
COc1ccc2c3c([nH]c2c1)[C@@H](CO)N(C(=O)C1CCCCC1)CC31CN(C(=O)NC(C)C)C1 | nt | 23 | 1 | 2 | 0 | nt
CNc1nc(Nc2ccccc2)nc(OCC(F)(F)F)n1 | -6 | 76* | 3 | -4 | -14 | nt
COc1cc(CC(C#N)(CO)c2nc3ccccc3[nH]2)ccc1OC(F)F (stereo not drawn) | -5 | -10 | 0 | 47* | 3 | -5
SMILES | CaV13 FRET inh | GSIS activator | ERAP1 inh | DENV2 CPE rescue | Ecoli rRNA inh | PGC1a acetyl inh
C/C=C/c1cnc2c(c1)C(=O)N([C@H](C)CO)C[C@H](C)[C@H](CN(C)Cc1cncnc1)O2 | nt | 12 | 0 | -11 | 5 | -22
O=C(O)Cn1nc(-c2ccccc2)cc1-c1ccccc1 | -3 | 6 | -2 | 80* | 5 | 19
CN(CC(=O)Nc1c(Cl)cccc1Cl)C(=O)c1ccc(NS(=O)(=O)c2ccc3[nH]c(=O)[nH]c3c2)cc1 | -17 | 1 | 0 | 40* | 9 | 6
Cc1ccc(-c2nc(N)n(C(=O)c3cccnc3)n2)cc1 | nt | nt | nt | nt | nt | 10
COc1ccc(NC(=O)Nc2ccc3c(c2)CC(=O)N([C@H](C)CO)C[C@@H](C)[C@H](CN(C)Cc2ccc(C(=O)O)cc2)O3)cc1 | nt | 26 | 0 | 3 | 3 | 10
C[C@@H]1CN([C@@H](C)CO)C(=O)c2cc(N(C)C)ccc2O[C@H]1CN(C)S(=O)(=O)c1ccccc1 | nt | 22 | 6 | 79* | -6 | 31
COc1cccc(NC(=O)N[C@H]2C=C[C@@H](CC(=O)N3CCN(C)CC3)O[C@H]2CO)c1 | nt | 3 | 1 | 3 | 2 | 4
CCCn1c2ccccc2c2cn[nH]c(=O)c21 | -12 | 47* | -6 | 4 | -7 | -3
Cn1c(SCC(=O)CC(=O)Nc2ccccc2)nnc1-c1ccc(O)cc1 | -8 | -6 | 2 | 9 | -18* | 0
CCS(=O)(=O)N1CC(=O)N2[C@H](CO)[C@@H](c3ccc(C#CCC(C)C)cc3)[C@@H]2C1 | nt | -10 | 4 | 48* | -4 | -2
CCCc1cc(=O)oc2c(C)c(OC3CCCCC3=O)ccc12 (stereo not drawn) | -16 | 6 | 2 | 26* | 3 | nt
Cc1cccc(C)c1NC(=O)CN(C)C(C)C(=O)Nc1ccccc1-c1ccccc1 (stereo not drawn) | 8 | -9 | 3 | 6 | -25* | nt
O=C(Nc1ccc(Oc2ccc(Cl)cc2)c(Cl)c1)c1cc(I)cc(I)c1O | -6 | 6 | -3 | 43* | nt | 9
COc1cccc(N)c1 | nt | nt | nt | 171* | nt | nt
CCN(CC(=O)Nc1ccc(NC(C)=O)cc1)C(=O)/C=C/c1cn(-c2ccccc2)nc1-c1cccs1 | -6 | 3 | -3 | -1 | -18* | nt
CCCc1ccc(OCc2ccc(C(=O)O)o2)c(OC)c1 | nt | nt | nt | nt | nt | 45

Screening data deposited in PubChem by Broad Institute.
